Twelve compounds from PubChem BioAssay (EPA / NIEHS) can be followed below.

One assay has as its system IYD (gene 389434). Nature of the assay: CCTE_GLTED_hIYD: CCTE's human Iodotyrosine Deiodinase (xIYD) Inhibition Assay, Great Lakes Toxicology and Ecology Division (GLTED) Lab (AID 2284317; active means hit-call score of the fitted dose curve at least 0.9, where 1 is the maximum;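 further: cell-free human IYD enzyme made in baculovirus insect cells; iodide freed from monoiodotyrosine measured by cerium arsenite color change at 420 nm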). A digest of the protocol:
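First, recombinant human IYD (baculovirus-insect cells), MIT and chemical incubated 3 h. Next, iodide isolated on Dowex. Finally, Sandell-Kolthoff rate read at 420 nm, with platewise normalization to MNT and solvent controls.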

Assay [1] can be described thus: CCTE_Deisenroth_5AR_NBTE_donor: CCTE's 5alpha-reductase NanoBRET Target Engagement Assay […], Deisenroth Lab (AID 2284319). As to conditions: actives raise or lower the signal. The procedure, abridged: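 Donor NanoLuc luminescence at 460-20 nm is the read-out, serving artifact detection. Transiently expressed SRD5A2-NanoLuc in HEK293T; 5 h total chemical exposure, testosterone tracer added for the final 2 h; fitting bidirectional relative to DMSO baseline.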
On the technique in general: In BRET a luciferase serves as donor, and the signal depends on an acceptor being close.

The nature of assay [2]: CCTE_Deisenroth_5AR_NBTE_acceptor: CCTE's 5alpha-reductase NanoBRET Target Engagement Assay - Autofluorescence Screen, Deisenroth Lab (AID 2284321).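 Further: compound fluorescence in the acceptor channel under 460 nm excitation flags autofluorescence artifacts.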 As to conditions: actives raise or lower the signal. The procedure, abridged:
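Acceptor fluorescence intensity was read as an artifact-detection endpoint. Test chemicals at an assumed nominal 100 uM were excited at 460 nm across three independent runs. Activity was fitted bidirectionally against DMSO.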

For another assay, the system named is SRD5A2 (gene 6716). Nature of the assay: CCTE_Deisenroth_5AR_NBTE_ratio: CCTE's 5alpha-reductase NanoBRET Target Engagement Assay - Ratio, Deisenroth Lab (AID 2284322). The note with it: actives raise or lower the signal. The procedure, abridged:
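Reverse-transfect HEK293T with pNLF1-C-SRD5A2, express 20 h. Pre-incubate cells with chemical 3 h (8-point series, 10 nM - 29.9 uM, duplicate). Add testosterone tracer, 2 h more. Add substrate/inhibitor, read donor and acceptor emission.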

The next assay concerns TTR (gene 7276). Nature of the assay: CCTE_GLTED_hTTR_0.5uM: CCTE's human Transthyretin (hTTR) Inhibition Assay, with 0.5uM TTR, Great Lakes Toxicology and Ecology Division (GLTED) Lab (AID 2284320). A digest of the protocol: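 Cell-free displacement assay in which human TTR at 0.5 uM was incubated with test chemical for 2 h. Displacement of the ANSA probe was read by fluorescence at 380 nm excitation/475 nm emission. Loss of signal was fitted in the positive direction versus DMSO.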

A further assay concerns SERPINA7 (gene 6906). Nature of the assay: CCTE_GLTED_hTBG: CCTE's human Thyroxine-binding Globulin (TBG) Inhibition Assay, Great Lakes Toxicology and Ecology Division (GLTED) Lab (AID 2284343; active means hit-call score of the fitted dose curve at least 0.9, where 1 is the maximum;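 further: active chemicals lower fluorescence versus DMSO baseline by displacing probe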). A digest of the protocol:
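Measures how far test chemicals displace ANSA bound to purified human TBG. The read-out is fluorescence at 380 nm excitation and 475 nm emission, taken after 2 h of incubation.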

Assay [3] can be described thus: CCTE_Padilla_ZF_Score.Craniofacial: CCTE's 144 Hour Post-fertilization zebrafish Assay Score for Craniofacial Malformation, Padilla Lab (AID 2284405). A digest of the protocol:
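Wild-type zebrafish embryos (with chorions), one per well in 10% Hanks', were dosed at 6–8 hpf in sealed plates and kept at 26C. They were rinsed at 5 dpf. At 6 dpf two blinded assessors scored craniofacial malformations by brightfield stereomicroscopy.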

For assay [4], the system named is Brachyury (BRA) Protein Expression, Deisenroth Lab, TBXT (gene 6862). Nature of the assay: CCTE_Deisenroth_DEVTOX-GLR_legacy_Bra: (Legacy) CCTE's DevTox GLR-Endo Assay Evaluation of Brachyury (BRA) Protein Expression, Deisenroth Lab (AID 2284329). A digest of the protocol: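 Human pluripotent RUES2-GLR line was exposed twice during 48 h differentiation to a 10-point series, 1 nM - 200 uM. Fraction of Bra-positive cells was scored by imaging against pluripotent baseline and fitted after 0.2% DMSO subtraction.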

Assay [5] in a line: CCTE_Deisenroth_DEVTOX-GLR_legacy_CellCount: (Legacy) Viability Assessment in CCTE's DevTox GLR-Endo Assay, Deisenroth Lab (AID 2284331). The note with it: actives raise or lower the signal. The procedure, abridged: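 Nuclei count by fluorescence high-content imaging (5 fields/well) after 48 h differentiation of RUES2-GLR cells. Two exposures, 24 h apart; 1 nM - 200 uM series; n=4. Bidirectional fit vs DMSO.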

The test system of assay [6] is SRY-box transcription factor 17 (SOX17) Protein Expression, Deisenroth Lab, SOX17 (gene 64321). Nature of the assay: CCTE_Deisenroth_DEVTOX-GLR_legacy_Sox17: (Legacy) CCTE's DevTox GLR-Endo Assay Evaluation of SRY-box transcription factor 17 (SOX17) Protein Expression, Deisenroth Lab (AID 2284341). As to conditions: actives raise or lower the signal. The procedure, abridged: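 RUES2-GLR human pluripotent cells, seeded 24 h, then differentiated 48 h in defined media with two chemical exposures 24 h apart (1 nM - 200 uM, 10 points). Sox17+ fraction from high-content fluorescence imaging; bidirectional fit versus 0.2% DMSO.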

Assay [7] relates to SRY-box transcription factor 2 (SOX2) Protein Expression, Deisenroth Lab, SOX2 (gene 6657). Nature of the assay: CCTE_Deisenroth_DEVTOX-GLR_legacy_Sox2: (Legacy) CCTE's DevTox GLR-Endo Assay Evaluation of SRY-box transcription factor 2 (SOX2) Protein Expression, Deisenroth Lab (AID 2284346). A digest of the protocol:
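hPSC RUES2-GLR, 384-well; 24 h seed → 48 h endoderm differentiation, 2 doses q24h, 1 nM–200 uM. Fix, nuclear dye, 5 fields/well. Sox2+ cells/cell count; cell positive if >5x BMAD over endoderm ctrl; gain direction vs DMSO.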

Assay [8] can be described thus: IUF_NPC2-5_cytotoxicity_72hr: Cytotoxicity Assessment at 72 hours in the Leibniz Research Institute for Environmental Medicine (IUF) Neural Progenitor Cell Migration and Differentiation Assay for Cytotoxicity (NPC2-5) (AID 2284306; active means hit-call score of the fitted dose curve at least 0.9, where 1 is the maximum;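 further: LDH release into supernatant measured by resorufin fluorescence marking membrane damage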). A digest of the protocol:
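Membrane integrity loss was scored from fluorescence (RFU) of resorufin generated by LDH in culture supernatant, 72 h after dosing. Differentiating human progenitor spheres received seven serial compound concentrations alongside a solvent control.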

A short description of assay [9]: IUF_NPC2-5_cytotoxicity_120hr: Cytotoxicity Assessment at 120 hours in the Leibniz Research Institute for Environmental Medicine (IUF) Neural Progenitor Cell Migration and Differentiation Assay (NPC2-5) (AID 2284307; active means hit-call score of the fitted dose curve at least 0.9, where 1 is the maximum). A digest of the protocol: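 Sphere plating starts differentiation and exposure together at day 0. Compound solution is half-replaced on day 3. At 120 h, medium supernatant is taken for an LDH membrane-integrity read based on resazurin reduction to resorufin fluorescence.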

A short description of assay [10]: IUF_NPC2-5_cell_number_120hr: Cell Number Assessment at 120 hours in the Leibniz Research Institute for Environmental Medicine (IUF) Neural Progenitor Cell Migration and Differentiation Assay (NPC2-5) (AID 2284308).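 Further: count of Hoechst-stained nuclei in migration zone around plated human neural progenitor spheres.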 The procedure, abridged:
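hNPC spheres, one per well, PDL/laminin, N2 medium, 37C, 5% CO2. Dosing day 0 → half-medium change with fresh compound day 3 → fix 120 h. Readout: Hoechst+ nuclei count, migration area; 7 concentrations plus solvent control.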

A short description of assay [11]: IUF_NPC2-5_viability_120hr: Viability Assessment at 120 hours in the Leibniz Research Institute for Environmental Medicine (IUF) Neural Progenitor Cell Migration and Differentiation Assay (NPC2-5) (AID 2284312). A digest of the protocol:
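Alamar blue resorufin fluorescence read after 5 days of differentiation, with compound present from day 0 and replenished at day 3. Primary hNPC spheres on laminin-coated plates, 37C; seven concentrations plus solvent control, fitted against DMSO.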

Assay [12] can be described thus: CCTE_Mundy_HCI_iCellGluta_NOG_NeuriteLength: CCTE's Neurite Outgrowth Assay in iCellGluta cells for Neurite Length, Mundy Lab (AID 2284318; active means hit-call score of the fitted dose curve at least 0.9, where 1 is the maximum). A digest of the protocol:
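Automated high-content imaging of betaIII-tubulin (Alexa Fluor-488) and Hoechst-stained cells gave neurite length, normalized to the DMSO baseline.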

Assay [13] in a line: IUF_NPC1_cytotoxicity_72hr: Cytotoxicity Assessment at 72 hours in the Leibniz Research Institute for Environmental Medicine (IUF) Neural Progenitor Cell Proliferation Assay (NPC1) (AID 2284332; active means hit-call score of the fitted dose curve at least 0.9, where 1 is the maximum;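 further: rising LDH signal means more cytotoxicity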). The procedure, abridged:
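hNPC spheres (fetal brain, gestational week 16-19) grown under proliferative EGF/FGF conditions, pH 7.2-7.6, were treated continuously for 72 h. Cytotoxicity came from LDH-coupled resazurin fluorescence in each well's supernatant.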

Assay [14] can be described thus: CCTE_Mundy_HCI_iCellGluta_NOG_NeuronCount: CCTE's Neurite Outgrowth Assay in iCellGluta cells for Neuron Count, Mundy Lab (AID 2284340; active means hit-call score of the fitted dose curve at least 0.9, where 1 is the maximum;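 further: cells fixed about 48 h after compound addition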). A digest of the protocol: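 Neuron count read by automated high-content imaging of Hoechst 33342 and betaIII-tubulin/Alexa Fluor-488 labelling in human iPSC glutamatergic neurons. Activity fitted relative to DMSO.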
A short description of assay [15]: CCTE_Mundy_HCI_iCellGluta_NOG_NeuriteCount: CCTE's Neurite Outgrowth Assay in iCellGluta cells for Neurite Count, Mundy Lab (AID 2284342; active means hit-call score of the fitted dose curve at least 0.9, where 1 is the maximum;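 further: chemical exposure about 48 hours starting 2 hours after plating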).

SMILES strings stand for the structures. Records with an inconclusive call do not appear. Active and inactive are the calls of the source. How the source made its calls, unless noted: active means hit-call score of the fitted dose curve at least 0.9, where 1 is the maximum; inactive means score below 0.9.

The term AC50 denotes the midpoint of the concentration-response curve, whichever way the signal moves. Take `O=C1OC2(c3ccc(O)cc3Oc3cc(O)ccc32)c2ccccc21`: the outcome (with IYD (gene 389434); in [2]) was inactive. The AC50 is 3.88 µM (active) in assay [1] and 10.3 µM (active) in the assay with SRD5A2 (gene 6716).

For `O=C(O)C(F)(F)C(F)(F)C(F)(F)C(F)(F)C(F)(F)C(F)(F)C(F)(F)C(F)F`, the concentration at half-maximal activity (AC50) with TTR (gene 7276) is 0.53 µM (active); in the assay on SERPINA7 (gene 6906), 73.1 µM (active). In addition, the result in assay [3] was inactive.

Consider `CCCCCCCCCCCCOCCOS(=O)(=O)O`, for which the AC50 is 76.7 µM (active) with IYD (gene 389434); 79 µM (active) in assay [1]; 78.4 µM (active) in assay [2]; 79.1 µM (active) in the assay with SRD5A2 (gene 6716); 50 µM (active) in the assay with SERPINA7 (gene 6906).

Turning to `O=c1cc(-c2ccc(O)cc2)oc2cc(O)cc(O)c12`, the concentration at half-maximal activity (AC50) in the assay with SERPINA7 (gene 6906) was 38.2 µM (active).

Regarding `O=C(O)c1ccccc1O`, the result in assay [4], in assay [5], in assay [6] and in [7] was inactive. The AC50 with SERPINA7 (gene 6906) was 50 µM (active).

For `CCCCCCCCCCCCN1CCOCC1`, in the assay with IYD (gene 389434), the half-maximal activity concentration (AC50) was 51 µM (active). The outcome (in assay [1]; in [2]; with SRD5A2 (gene 6716)) was inactive.

Consider `O=S(=O)(O)C(F)(F)C(F)(F)OC(F)(F)C(F)(F)F`, for which, in the assay with TTR (gene 7276), the AC50 is 2.14 µM (active). Also, the result in assay [3] was inactive.

For `C=C(F)C(=O)OC(C(F)(F)F)C(F)(F)F`, the outcome in assay [3] was inactive.

Take `O=S(=O)(O)c1cc(S(=O)(=O)O)c2c(N=Nc3ccccc3)c(O)ccc2c1`: the call in assay [1] and in assay [2] was inactive. The AC50 is 10.9 µM (active) in the assay on SRD5A2 (gene 6716) and 33.9 µM (active) in the assay with SERPINA7 (gene 6906).

In the case of `CC(C)Cc1ccc(C(C)C(=O)O)cc1` (centres undefined), the outcome in assay [8], in assay [9], in [10], in [11], in assay [5] and in assay [13] was inactive. The compound was called inactive in [14], in assay [15] and in assay [7]. Besides, the AC50 in assay [12] is 15 µM (active).

As for `N[C@@H](CCC(=O)O)C(=O)O`, the result in assay [9], in [10], in assay [11], in [12], in assay [13] and in [14] was inactive. In assay [15], the outcome was inactive.

For the compound `CCCO[Si](OCCC)(OCCC)OCCC`, the outcome (in assay [1]; in assay [2]; in the assay on SRD5A2 (gene 6716)) was inactive.
